This passage reports outcome and AC50 results from PubChem BioAssay (EPA / NIEHS).

Several values for one entry are separate records, joined by “and”; a condition that tells them apart may be missing. Identical values can stand only once. Inconclusive results are not listed. More than one record can exist for a structure, and the calls need not agree. Activity calls are given as the source filed them. The calls were made as follows, unless noted: active = hit-call score of the fitted dose curve at least 0.9, where 1 is the maximum; inactive = score below 0.9.

The target of assay [1] is Bile acid receptor (Homo sapiens) (UniProt Q96RI1). Kind of assay: ATG_FXR_TRANS: Attagene TRANS-FACTORIAL HepG2 Assay for Farnesoid X Receptor (FXR) (AID 2282979; active = hit-call score of the fitted dose curve at least 0.9, where 1 is the maximum;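 also: hits raise reporter mRNA above DMSO so AC50 marks FXR activation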). To be noted: HepG2 Attagene TRANS FXR-GAL4 reporter transcription. The essentials: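 HepG2 cells transiently transfected with reporter constructs in which a chimeric FXR-GAL4 protein drives a GAL4-UAS reporter; 24 h compound exposure. Reporter mRNA measured by RT-PCR, FAM labelling, HpaI digestion and capillary electrophoresis; gain-of-signal versus DMSO.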
Chain of Bile acid receptor (Homo sapiens) (Q96RI1 whole entry, looked up, the tested form may be a part): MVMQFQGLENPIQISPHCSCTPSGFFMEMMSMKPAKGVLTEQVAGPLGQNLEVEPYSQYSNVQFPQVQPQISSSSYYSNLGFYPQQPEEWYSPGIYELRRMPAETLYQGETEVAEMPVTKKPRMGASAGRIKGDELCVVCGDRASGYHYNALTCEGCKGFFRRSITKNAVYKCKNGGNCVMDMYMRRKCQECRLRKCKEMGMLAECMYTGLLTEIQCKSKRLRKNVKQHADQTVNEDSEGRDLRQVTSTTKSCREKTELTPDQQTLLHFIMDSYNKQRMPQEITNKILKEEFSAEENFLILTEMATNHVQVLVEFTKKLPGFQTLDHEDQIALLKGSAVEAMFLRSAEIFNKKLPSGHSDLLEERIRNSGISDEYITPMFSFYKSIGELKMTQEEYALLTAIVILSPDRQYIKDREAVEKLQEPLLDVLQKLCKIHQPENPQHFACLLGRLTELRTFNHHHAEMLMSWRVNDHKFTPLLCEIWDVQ

In assay [2] the target is Oxysterols receptor LXR-beta (Homo sapiens) (UniProt P55055). Kind of assay: ATG_LXRb_TRANS: Attagene TRANS-FACTORIAL HepG2 Assay for human Liver X Receptor beta (LXRb) (AID 2282981; active = hit-call score of the fitted dose curve at least 0.9, where 1 is the maximum). To be noted: HepG2 Attagene TRANS GAL4-LXRb reporter, mRNA. The gist of the method:
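Liver-derived HepG2 cells transfected with Gal4-responsive reporters were dosed for 24 h. Activation was scored as rise in reporter mRNA, by RT-PCR and capillary electrophoresis, above DMSO baseline.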

The target in assay [3] is Hepatocyte nuclear factor 4-alpha (Homo sapiens) (UniProt P41235). Kind of assay: ATG_HNF4a_TRANS: Attagene TRANS-FACTORIAL HepG2 Assay for human Hepatocyte Nuclear Factor 4 alpha (HNF4a) (AID 2282982; active = hit-call score of the fitted dose curve at least 0.9, where 1 is the maximum). Particulars: HepG2 HNF4a transactivation reporter, mRNA readout. The gist of the method:
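Using HepG2 liver cells transfected with GAL4-UAS reporter units, chemical-induced mRNA increases were assessed after 24 hours. Fluorescent RT-PCR fragments were separated by capillary electrophoresis and compared with DMSO negative controls.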

Assay [4] in a line: ATG_M_06_TRANS: Attagene TRANS-FACTORIAL HepG2 Assay for M06 Transcription Factor (Internal Marker) (AID 2282983; active = hit-call score of the fitted dose curve at least 0.9, where 1 is the maximum;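 also: reporter transcript level by RT-PCR then capillary electrophoresis fluorescence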). Particulars: HepG2 Attagene TRANS M06 internal marker reporter. The essentials:
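In this multiplexed HepG2 system, compounds are incubated 24 h with cells carrying GAL4-UAS reporter units. Reporter RNA is amplified and resolved by capillary electrophoresis, and induction is scored against DMSO.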

Assay [5] is described as follows: ATG_M_32_TRANS: Attagene TRANS-FACTORIAL HepG2 Assay for M32 Transcription Factor (Internal Marker) (AID 2282984; active = hit-call score of the fitted dose curve at least 0.9, where 1 is the maximum;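 also: transcript level of a background control reporter unit measured by RT-PCR and capillary electrophoresis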). Particulars: HepG2 Attagene TRANS M32 internal marker reporter. The gist of the method:
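Fluorescence-detected mRNA induction, HepG2 liver cells, 24 h after dosing. Multiple GAL4-UAS reporter units introduced by transient transfection; background-control endpoint analysed for gain of signal against DMSO.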

Assay [6] has as its target Nuclear receptor subfamily 4 group A member 2 (Homo sapiens) (UniProt P43354). Kind of assay: ATG_NURR1_TRANS: Attagene TRANS-FACTORIAL HepG2 Assay for human Nuclear Receptor Related Protein 1 (NURR1) (AID 2282985; active = hit-call score of the fitted dose curve at least 0.9, where 1 is the maximum). To be noted: HepG2 Attagene TRANS reporter, mRNA readout. The essentials: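 Chimeric NR-Gal4 proteins were expressed in human HepG2 cells bearing GAL4-UAS reporter units, and induced reporter mRNA was quantified 24 h post-dosing by RT-PCR and capillary electrophoresis.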

Assay [7] addresses Nuclear respiratory factor 1 (Homo sapiens) (UniProt Q16656). Kind of assay: ATG_NRF1_CIS: Attagene CIS-FACTORIAL HepG2 Assay for human Nuclear Respiratory Factor 1 (NRF1) Orphan Gene (AID 2282987). To be noted: HepG2 NRF1 cis-element reporter, Attagene multiplex; actives raise or lower the signal. The essentials: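 Transcriptional reporter readout, one component of a 52-endpoint multiplexed HepG2 panel. Exposure 24 h; mRNA detected via RT-PCR and fluorescent capillary electrophoresis; fitting in both directions against DMSO.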

Assay [8] in a line: ATG_NFI_CIS: Attagene CIS-FACTORIAL HepG2 Assay for human Nuclear Factor I (NFI) (AID 2282989). Particulars: HepG2 cis-regulatory reporter, NFI response element transcription; actives raise or lower the signal. The gist of the method:
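Transfected HepG2 liver cells, exposed 24 h, supplied total RNA for oligo(dT) reverse transcription and reporter-specific PCR. Labelled, HpaI-cut fragments were sized by capillary electrophoresis; DMSO set the baseline for bidirectional fitting.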

The target of assay [9] is Myc proto-oncogene protein (Homo sapiens) (UniProt P01106). The assay can be described thus: ATG_Myc_CIS: Attagene CIS-FACTORIAL HepG2 Assay for human Myelocytomatosis (Myc) Proto-Oncogene Transcription Factor (AID 2282990). To be noted: HepG2, Attagene cis-reporter transcription factor activity; actives raise or lower the signal. The gist of the method:
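DMSO-normalised, bidirectionally fitted reporter mRNA signal. HepG2 cells transfected with cis reporter constructs, treated 24 h; transcripts detected by RT-PCR, 6-FAM primer extension and CE.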

Assay [10] can be described thus: ATG_NF_kB_CIS: Attagene CIS-FACTORIAL HepG2 Assay for human Nuclear Factor Kappa B (NF-kB) (AID 2282991). To be noted: HepG2 Attagene cis-factorial NF-kB reporter mRNA; actives raise or lower the signal. The gist of the method:
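HepG2, transient multi-reporter transfection, cis promoter elements (endogenous TFs). 24 h exposure. Total RNA → RT → PCR → 6-FAM label → HpaI → CE. Gain/loss vs DMSO.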

Assay [11] can be described thus: ATG_NRF2_ARE_CIS: Attagene CIS-FACTORIAL HepG2 Assay for human Nuclear Factor Erythroid 2 Related Factor 2 (NFR2) response to Antioxidant Response Elements (ARE) (AID 2282992).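 As to AC50: reporter mRNA level measured by RT-PCR and capillary electrophoresis fluorescence.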 To be noted: HepG2 Attagene ARE/NRF2 reporter, transcription factor activity; actives raise or lower the signal. The gist of the method:
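Fluorescence intensity of reporter-specific cDNA fragments, separated by capillary electrophoresis, reflects mRNA induction in transfected HepG2 cells at 24 h. Activity is fitted bidirectionally, DMSO serving as baseline.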

Assay [12] in a line: ATG_Oct_MLP_CIS: Attagene CIS-FACTORIAL HepG2 Assay for human Octamer-Binding Transcription Factor (Oct) (AID 2282993). Particulars: HepG2 Attagene cis-factorial Oct reporter, mRNA; actives raise or lower the signal. The gist of the method: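 Using HepG2 cells bearing transfected cis-reporter constructs, mRNA induction was read after 24 h by fluorescent RT-PCR and capillary electrophoresis, with DMSO defining baseline for gain- or loss-of-signal fits.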

Assay [13] concerns the target Cellular tumor antigen p53 (Homo sapiens) (UniProt P04637). Kind of assay: ATG_p53_CIS: Attagene CIS-FACTORIAL HepG2 Assay for human p53 Transcription Factor (AID 2282994). Particulars: HepG2 p53 cis-element reporter, Attagene mRNA; actives raise or lower the signal. The essentials:
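Transiently transfected HepG2 (multiple cis reporter transcription units); exposure 24 h; reporter RNA via RT-PCR, 6-FAM extension, 2 h HpaI digest at 37 C, CE detection; DMSO baseline.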

Assay [14] can be described thus: BSK_3C_TissueFactor: BioMAP Diversity Plus: 3C Assay for Tissue Factor Biomarker Activity (AID 2282997). To be noted: BioMAP 3C HUVEC, tissue factor biomarker readout; actives raise or lower the signal. The essentials: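 Readout: Tissue Factor ELISA. Cells: human primary umbilical vein endothelium. Time: 24 h after dosing. Analysis: bidirectional fit, DMSO baseline.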

Assay [15] can be described thus: BSK_3C_uPAR: BioMAP Diversity Plus: 3C Assay for Urokinase-type plasminogen activator receptor (uPAR) Biomarker Activity (AID 2282998). To be noted: BioMAP 3C HUVEC, uPAR biomarker ELISA; actives raise or lower the signal. The essentials:
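In this endothelial cell-based assay, human umbilical vein primary cells were treated with chemicals and harvested at 24 h. uPAR was quantified using ELISA, with gains or losses fitted relative to DMSO controls.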
Background: An ELISA detects its analyte on a solid surface through an enzyme-linked reagent.

Assay [16] is described as follows: BSK_3C_VCAM1: BioMAP Diversity Plus: 3C Assay for Vascular cell adhesion molecule 1 (VCAM1) Biomarker Activity (AID 2282999). Particulars: BioMAP 3C HUVEC, VCAM1 ELISA, cytokine-stimulated; actives raise or lower the signal. The essentials: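 Vascular primary endothelium (human umbilical vein) was exposed to chemicals and assayed 24 h later. VCAM-1 levels came from ELISA, with DMSO serving as baseline for bidirectional fitting.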

Assay [17] can be described thus: BSK_4H_Eotaxin3: BioMAP Diversity Plus: 4H Assay for Eotaxin 3 Biomarker Activity (AID 2283000).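 Also: CCL26 protein level quantified by ELISA in parallel with SRB cytotoxicity check.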 To be noted: primary human endothelial cells (HUVEC); actives raise or lower the signal. The essentials:
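HUVEC, 24 h post-dose, ELISA for Eotaxin-3/CCL26. Gain or loss of signal fitted bidirectionally vs DMSO baseline.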

The target in assay [18] is human Peroxisome Proliferator-activated Receptor alpha (PPARa), PPARA (gene 5465) (UniProt Q07869). Kind of assay: ATG_PPARa_TRANS: Attagene TRANS-FACTORIAL HepG2 Assay for human Peroxisome Proliferator-activated Receptor alpha (PPARa) (AID 2283001; active = hit-call score of the fitted dose curve at least 0.9, where 1 is the maximum). The gist of the method: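 Exposure: 24 h, transiently transfected HepG2 cells. Endpoint: GAL4-UAS reporter mRNA, RT-PCR with capillary electrophoresis fluorescence. Baseline: DMSO; increases fitted.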
Chain of human Peroxisome Proliferator-activated Receptor alpha (PPARa), PPARA (gene 5465) (Q07869 whole entry, looked up, the tested form may be a part): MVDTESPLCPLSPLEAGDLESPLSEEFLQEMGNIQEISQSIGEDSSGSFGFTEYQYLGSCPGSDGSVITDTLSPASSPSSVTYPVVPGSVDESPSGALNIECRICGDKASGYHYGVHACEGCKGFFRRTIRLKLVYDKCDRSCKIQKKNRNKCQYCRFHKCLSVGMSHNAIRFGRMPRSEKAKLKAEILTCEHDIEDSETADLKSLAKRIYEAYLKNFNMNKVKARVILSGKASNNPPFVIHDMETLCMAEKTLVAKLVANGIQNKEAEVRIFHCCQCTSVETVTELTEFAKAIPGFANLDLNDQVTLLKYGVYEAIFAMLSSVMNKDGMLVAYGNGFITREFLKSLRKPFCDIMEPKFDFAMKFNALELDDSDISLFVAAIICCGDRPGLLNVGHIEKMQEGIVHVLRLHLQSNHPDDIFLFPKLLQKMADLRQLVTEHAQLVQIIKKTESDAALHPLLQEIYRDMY

Assay [19] addresses Glucocorticoid receptor (Homo sapiens) (UniProt P04150). The assay can be described thus: ATG_GR_TRANS: Attagene TRANS-FACTORIAL HepG2 Assay for human Glucocorticoid Receptor (GR) (AID 2282978; active = hit-call score of the fitted dose curve at least 0.9, where 1 is the maximum;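 also: activators score as hits since higher reporter transcript over DMSO is fitted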). To be noted: HepG2 Attagene TRANS GR reporter, mRNA transcription. The gist of the method: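 Measurement of GAL4-UAS-driven reporter mRNA in human HepG2 liver cells 24 h post-dosing, using RT-PCR with fluorescent labelling and capillary electrophoresis; the transfected constructs report exogenous NR-GAL4 chimera activity, fitted upward against DMSO.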

Assay [20] deals with Transcriptional activator Myb (Homo sapiens) (UniProt P10242). Kind of assay: ATG_Myb_CIS: Attagene CIS-FACTORIAL HepG2 Assay for human Myeloblastosis (Myb) Proto-Oncogene Transcription Factor (AID 2282986). To be noted: HepG2 Attagene CIS-FACTORIAL Myb reporter transcription; actives raise or lower the signal. The essentials:
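Fluorescence signals from capillary electrophoresis of RT-PCR-amplified reporter cDNA give the read-out. Cells: HepG2 transfected with multiple cis-regulated reporter units. Exposure lasts 24 hours; DMSO defines baseline for gain or loss of signal.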

Chain of Nuclear respiratory factor 1 (Homo sapiens) (Q16656 whole entry, looked up): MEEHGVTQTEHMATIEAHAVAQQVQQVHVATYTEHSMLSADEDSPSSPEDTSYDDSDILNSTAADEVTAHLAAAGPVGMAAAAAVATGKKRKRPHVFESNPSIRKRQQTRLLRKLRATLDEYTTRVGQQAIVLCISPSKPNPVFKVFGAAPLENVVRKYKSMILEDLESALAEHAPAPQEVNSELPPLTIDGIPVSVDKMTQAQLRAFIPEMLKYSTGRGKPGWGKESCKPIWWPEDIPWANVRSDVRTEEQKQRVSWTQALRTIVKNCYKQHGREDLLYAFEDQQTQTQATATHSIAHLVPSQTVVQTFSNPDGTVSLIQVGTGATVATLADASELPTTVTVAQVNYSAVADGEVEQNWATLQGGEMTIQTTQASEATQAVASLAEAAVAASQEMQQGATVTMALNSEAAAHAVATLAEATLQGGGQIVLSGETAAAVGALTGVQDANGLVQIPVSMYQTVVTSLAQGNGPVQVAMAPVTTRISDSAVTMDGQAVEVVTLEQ
Chain of Transcriptional activator Myb (Homo sapiens) (P10242 whole entry, looked up): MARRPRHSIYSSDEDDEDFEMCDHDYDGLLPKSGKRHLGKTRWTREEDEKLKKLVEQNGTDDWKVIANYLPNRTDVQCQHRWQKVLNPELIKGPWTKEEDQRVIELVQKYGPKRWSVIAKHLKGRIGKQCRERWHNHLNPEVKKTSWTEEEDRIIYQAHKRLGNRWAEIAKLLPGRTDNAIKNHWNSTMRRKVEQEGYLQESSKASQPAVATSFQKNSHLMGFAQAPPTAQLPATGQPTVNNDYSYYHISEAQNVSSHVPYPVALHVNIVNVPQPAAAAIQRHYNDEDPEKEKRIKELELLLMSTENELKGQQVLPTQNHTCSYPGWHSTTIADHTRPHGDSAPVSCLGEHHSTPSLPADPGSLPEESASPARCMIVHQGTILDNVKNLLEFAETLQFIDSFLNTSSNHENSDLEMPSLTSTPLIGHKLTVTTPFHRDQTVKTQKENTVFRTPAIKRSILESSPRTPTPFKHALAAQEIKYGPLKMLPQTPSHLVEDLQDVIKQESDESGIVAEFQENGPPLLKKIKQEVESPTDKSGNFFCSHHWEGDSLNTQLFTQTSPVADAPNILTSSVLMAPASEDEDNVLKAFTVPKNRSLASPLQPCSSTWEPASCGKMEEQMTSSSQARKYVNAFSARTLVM
Chain of Myc proto-oncogene protein (Homo sapiens) (P01106 whole entry, looked up): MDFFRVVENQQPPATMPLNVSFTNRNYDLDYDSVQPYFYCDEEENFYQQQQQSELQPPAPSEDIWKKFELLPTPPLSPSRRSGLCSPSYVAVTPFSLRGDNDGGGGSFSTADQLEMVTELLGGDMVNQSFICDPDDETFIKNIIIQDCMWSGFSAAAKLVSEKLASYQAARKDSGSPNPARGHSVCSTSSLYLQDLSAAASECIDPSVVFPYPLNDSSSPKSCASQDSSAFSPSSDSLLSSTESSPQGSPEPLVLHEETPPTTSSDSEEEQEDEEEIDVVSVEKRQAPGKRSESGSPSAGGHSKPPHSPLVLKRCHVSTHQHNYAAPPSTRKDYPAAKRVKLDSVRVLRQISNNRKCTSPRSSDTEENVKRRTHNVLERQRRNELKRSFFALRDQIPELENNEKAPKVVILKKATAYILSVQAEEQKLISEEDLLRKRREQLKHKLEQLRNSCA
Chain of Hepatocyte nuclear factor 4-alpha (Homo sapiens) (P41235 whole entry, looked up, the tested form may be a part): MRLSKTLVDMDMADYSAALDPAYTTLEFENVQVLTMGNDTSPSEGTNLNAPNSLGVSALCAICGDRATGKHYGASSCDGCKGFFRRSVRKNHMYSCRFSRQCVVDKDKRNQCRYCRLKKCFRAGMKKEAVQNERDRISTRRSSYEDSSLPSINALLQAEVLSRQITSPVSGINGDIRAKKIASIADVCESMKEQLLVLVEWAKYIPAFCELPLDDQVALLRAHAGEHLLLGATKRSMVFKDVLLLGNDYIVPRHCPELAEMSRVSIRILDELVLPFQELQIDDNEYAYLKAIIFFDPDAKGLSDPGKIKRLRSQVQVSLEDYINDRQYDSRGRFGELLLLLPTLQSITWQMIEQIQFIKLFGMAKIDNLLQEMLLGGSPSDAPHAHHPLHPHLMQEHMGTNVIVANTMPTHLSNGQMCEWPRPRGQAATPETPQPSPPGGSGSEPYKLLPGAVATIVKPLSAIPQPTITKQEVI
Chain of Oxysterols receptor LXR-beta (Homo sapiens) (P55055 whole entry, looked up, the tested form may be a part): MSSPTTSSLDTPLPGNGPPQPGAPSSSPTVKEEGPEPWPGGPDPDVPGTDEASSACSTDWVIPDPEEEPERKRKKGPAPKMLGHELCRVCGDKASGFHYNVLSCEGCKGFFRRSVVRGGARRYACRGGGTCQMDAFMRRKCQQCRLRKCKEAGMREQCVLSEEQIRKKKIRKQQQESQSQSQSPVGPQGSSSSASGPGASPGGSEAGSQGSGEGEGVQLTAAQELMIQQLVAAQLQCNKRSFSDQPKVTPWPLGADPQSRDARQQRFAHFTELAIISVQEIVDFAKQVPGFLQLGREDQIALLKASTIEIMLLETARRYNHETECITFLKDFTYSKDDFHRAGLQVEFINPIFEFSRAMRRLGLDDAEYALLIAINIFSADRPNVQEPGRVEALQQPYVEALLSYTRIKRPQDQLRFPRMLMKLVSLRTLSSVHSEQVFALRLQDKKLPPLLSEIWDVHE
Chain of Cellular tumor antigen p53 (Homo sapiens) (P04637 whole entry, looked up): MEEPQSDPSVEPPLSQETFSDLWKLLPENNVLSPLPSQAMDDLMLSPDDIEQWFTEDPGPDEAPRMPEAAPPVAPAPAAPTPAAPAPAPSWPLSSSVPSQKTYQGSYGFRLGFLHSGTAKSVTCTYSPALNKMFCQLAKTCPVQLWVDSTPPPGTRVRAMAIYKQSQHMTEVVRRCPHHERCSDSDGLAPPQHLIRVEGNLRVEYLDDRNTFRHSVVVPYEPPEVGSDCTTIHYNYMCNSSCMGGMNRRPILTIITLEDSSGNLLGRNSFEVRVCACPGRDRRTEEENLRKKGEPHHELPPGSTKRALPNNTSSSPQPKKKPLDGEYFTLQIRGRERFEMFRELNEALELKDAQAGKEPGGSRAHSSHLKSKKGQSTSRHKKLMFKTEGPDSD
Chain of Glucocorticoid receptor (Homo sapiens) (P04150 whole entry, looked up, the tested form may be a part): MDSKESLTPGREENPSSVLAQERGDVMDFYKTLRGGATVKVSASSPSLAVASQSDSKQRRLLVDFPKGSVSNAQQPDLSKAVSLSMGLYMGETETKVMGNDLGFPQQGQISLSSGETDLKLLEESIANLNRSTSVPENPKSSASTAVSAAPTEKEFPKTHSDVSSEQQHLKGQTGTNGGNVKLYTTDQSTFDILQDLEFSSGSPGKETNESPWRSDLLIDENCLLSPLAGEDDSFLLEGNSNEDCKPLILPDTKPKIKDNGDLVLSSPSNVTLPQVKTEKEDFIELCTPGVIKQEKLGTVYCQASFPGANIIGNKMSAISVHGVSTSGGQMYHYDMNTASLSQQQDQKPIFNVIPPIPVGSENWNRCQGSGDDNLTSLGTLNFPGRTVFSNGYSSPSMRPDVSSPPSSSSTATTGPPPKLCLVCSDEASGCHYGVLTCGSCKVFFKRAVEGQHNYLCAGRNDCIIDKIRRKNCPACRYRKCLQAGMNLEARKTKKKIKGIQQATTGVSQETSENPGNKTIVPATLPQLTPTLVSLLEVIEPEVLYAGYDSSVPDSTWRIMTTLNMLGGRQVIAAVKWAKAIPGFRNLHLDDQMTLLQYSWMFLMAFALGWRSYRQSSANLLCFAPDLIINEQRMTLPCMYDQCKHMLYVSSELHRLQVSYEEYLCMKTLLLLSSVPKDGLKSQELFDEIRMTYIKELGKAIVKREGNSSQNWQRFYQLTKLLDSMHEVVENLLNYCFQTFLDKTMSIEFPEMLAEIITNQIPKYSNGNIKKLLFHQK

On to `O=c1c(-c2ccc(O)cc2)coc2cc(O)ccc12`, for which the outcome in [1], in assay [2], in assay [3], in assay [4], in [5] and in assay [6] was inactive. In addition, the result in assay [7], in assay [8], in assay [9], in assay [10], in assay [11] and in assay [12] was inactive. Besides, the result in [13], in assay [15], in [16], in assay [17] and in [18] was inactive. Besides, the AC50 was 100 µM (active) in assay [12] and 15.7 µM (active) in assay [14].

On to `CCCOC(=O)c1ccc(O)cc1`, for which the call in [19], in [1], in assay [2], in assay [3], in assay [4] and in assay [5] was inactive. Besides, the compound was classed as inactive in [20], in assay [7], in [9], in [11], in [12] and in assay [13]. The result in [14], in assay [16], in assay [17] and in assay [18] was inactive. Besides, the AC50 is 77.7 µM (active) in assay [11] and 168 µM (active) in assay [12].

As to `CC(C)(C)c1cc(C(C)(C)C)c(O)c(C(C)(C)C)c1`, the AC50 in [1] was 27.8 µM (active); in assay [11], 49.6 µM (active) and 57.1 µM (active); in assay [12], 27.6 µM (active) and 43.2 µM (active). Further, the compound was classed as inactive in [1], in [2], in assay [3], in assay [4], in [5] and in [20]. For the same compound, the outcome in assay [7], in [9], in assay [13], in assay [14], in assay [16] and in assay [17] was inactive.

Broadly, the AC50 is the concentration at which the activity in the assay is half-maximal.
